# The full list was thinned out, with the strongest signals kept by preference.
# Assays:
# Assay in all cases: glycan array binding signal (z-score within array); higher = stronger binding
# Conditions in all cases: glycan notation: IUPAC condensed, linker removed
# [1] = molecular target: Fuc(a1-2)Gal(b1-4)GlcNAc(b1-3)[Fuc(a1-3)[Gal(b1-4)]GlcNAc(b1-6)]Gal(b1-4)Glc
# Procedure, shortened: (§1)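 Glycan array data were curated from 3228 arrays in the Consortium for Functional Glycomics database and kept only where the protein sequence was available. Glycan names were converted to IUPAC-condensed notation, and columns mapping to the same glycan were averaged. The binding signal is a within-array Z-score, averaged across arrays of the same protein sequence at different concentrations or buffers and across linkers. Negative Z-scores can be read as non-binding.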
# [2] = molecular target: Fuc(a1-2)Gal(b1-4)[Fuc(a1-3)]GlcNAc(b1-3)Gal(b1-4)[Fuc(a1-3)]GlcNAc(b1-3)Gal(b1-4)[Fuc(a1-3)]GlcNAc
# Procedure, shortened: as §1
# [3] = molecular target: Fuc(a1-2)[Gal(a1-3)]Gal(b1-3)GlcNAc(b1-6)GalNAc
# Procedure, shortened: as §1
# [4] = molecular target: Fuc(a1-2)[GalNAc(a1-3)]Gal(b1-4)[Fuc(a1-3)]GlcNAc
# Procedure, shortened: as §1
# [5] = molecular target: Fuc(a1-3)[Gal(b1-4)]GlcNAc(b1-6)GalNAc
# Procedure, shortened: as §1
# [6] = molecular target: Fuc(a1-3)[GalNAc(b1-4)]GlcNAc6S
# Procedure, shortened: as §1
# [7] = molecular target: Gal(a1-3)Gal(b1-3)GlcNAc(b1-2)Man(a1-3)[Gal(a1-3)Gal(b1-3)GlcNAc(b1-2)Man(a1-6)]Man(b1-4)GlcNAc(b1-4)GlcNAc
# Procedure, shortened: as §1
# [8] = molecular target: Gal(a1-4)Gal(b1-4)GlcNAc
# Procedure, shortened: as §1
# [9] = molecular target: Gal(b1-3)GalNAc(a1-3)[Fuc(a1-2)]Gal(b1-4)GlcNAc
# Procedure, shortened: as §1
# [10] = molecular target: Gal(b1-3)GlcNAc(b1-2)[Gal(b1-3)GlcNAc(b1-6)]Man(a1-6)[Gal(b1-3)GlcNAc(b1-2)Man(a1-3)]Man(b1-4)GlcNAc(b1-4)GlcNAc
# Procedure, shortened: as §1
# [11] = molecular target: Gal(b1-3)[Fuc(a1-4)]GlcNAc(b1-3)Gal(b1-4)[Fuc(a1-3)]GlcNAc
# Procedure, shortened: as §1
# [12] = molecular target: Gal(b1-4)GlcNAc(b1-2)[Gal(b1-4)GlcNAc(b1-4)]Man(a1-3)[Gal(b1-4)GlcNAc(b1-2)[Gal(b1-4)GlcNAc(b1-6)]Man(a1-6)]Man(b1-4)GlcNAc(b1-4)GlcNAc
# Procedure, shortened: as §1
# [13] = molecular target: Gal(b1-4)GlcNAc(b1-3)Gal(b1-3)GalNAc
# Procedure, shortened: as §1
# [14] = molecular target: Gal(b1-4)GlcNAc(b1-3)Gal(b1-4)GlcNAc(b1-2)Man(a1-3)[Gal(b1-4)GlcNAc(b1-3)Gal(b1-4)GlcNAc(b1-2)Man(a1-6)]Man(b1-4)GlcNAc(b1-4)GlcNAc
# Procedure, shortened: as §1
# [15] = molecular target: Gal(b1-4)GlcNAc(b1-3)Gal(b1-4)GlcNAc(b1-3)Gal(b1-4)GlcNAc(b1-2)Man(a1-3)[Gal(b1-4)GlcNAc(b1-3)Gal(b1-4)GlcNAc(b1-3)Gal(b1-4)GlcNAc(b1-2)Man(a1-6)]Man(b1-4)GlcNAc(b1-4)GlcNAc
# Procedure, shortened: as §1
# [16] = molecular target: Gal(b1-4)GlcNAc(b1-3)Gal(b1-4)GlcNAc(b1-3)GalNAc
# Procedure, shortened: as §1
# [17] = molecular target: Gal(b1-4)GlcNAc(b1-3)Gal(b1-4)GlcNAc(b1-3)[Gal(b1-4)GlcNAc(b1-3)Gal(b1-4)GlcNAc(b1-6)]GalNAc
# Procedure, shortened: as §1
# [18] = molecular target: Gal(b1-4)GlcNAc(b1-3)Gal(b1-4)GlcNAc(b1-6)[Gal(b1-3)]GalNAc
# Procedure, shortened: as §1
# [19] = molecular target: Gal3S(b1-4)Glc
# Procedure, shortened: as §1
# [20] = molecular target: Gal3S(b1-4)[Fuc(a1-3)]Glc6S
# Procedure, shortened: as §1
# [21] = molecular target: GalNAc(b1-4)GlcNAc6S
# Procedure, shortened: as §1
# [22] = molecular target: GalNAc3S(b1-4)GlcNAc3S
# Procedure, shortened: as §1
# [23] = molecular target: GlcA(b1-6)Gal
# Procedure, shortened: as §1
# [24] = molecular target: GlcA3S(b1-3)Gal(b1-4)GlcNAc(b1-3)Gal(b1-4)Glc
# Procedure, shortened: as §1
# [25] = molecular target: GlcNAc(b1-3)Gal(b1-4)Glc
# Procedure, shortened: as §1
# [26] = molecular target: GlcNAc(b1-3)Gal(b1-4)GlcNAc
# Procedure, shortened: as §1
# [27] = molecular target: GlcNAc(b1-3)Gal(b1-4)GlcNAc(b1-2)Man(a1-3)[GlcNAc(b1-3)Gal(b1-4)GlcNAc(b1-2)Man(a1-6)]Man(b1-4)GlcNAc(b1-4)GlcNAc
# Procedure, shortened: as §1
# [28] = molecular target: Kdn(a2-3)Gal(b1-4)[Fuc(a1-3)]GlcNAc
# Procedure, shortened: as §1
# [29] = molecular target: Man(a1-2)Man(a1-3)Man
# Procedure, shortened: as §1
# [30] = molecular target: Man(a1-3)[Man(a1-6)]Man(a1-6)[Man(a1-2)Man(a1-3)]Man(b1-4)GlcNAc(b1-4)GlcNAc
# Procedure, shortened: as §1
# [31] = molecular target: Man(a1-3)[Man(a1-6)]Man(a1-6)[Man(a1-3)]Man(b1-4)GlcNAc(b1-4)GlcNAc
# Procedure, shortened: as §1
# [32] = molecular target: Neu5Ac(a2-3)Gal(b1-4)GlcNAc(b1-2)[Neu5Ac(a2-3)Gal(b1-4)GlcNAc(b1-6)]Man(a1-6)[Neu5Ac(a2-3)Gal(b1-4)GlcNAc(b1-2)Man(a1-3)][GlcNAc(b1-4)]Man(b1-4)GlcNAc(b1-4)GlcNAc
# Procedure, shortened: as §1
# [33] = molecular target: Neu5Ac(a2-3)Gal(b1-4)GlcNAc(b1-3)Gal(b1-4)GlcNAc(b1-2)Man(a1-3)[Neu5Ac(a2-3)Gal(b1-4)GlcNAc(b1-3)Gal(b1-4)GlcNAc(b1-2)Man(a1-6)]Man(b1-4)GlcNAc(b1-4)GlcNAc
# Procedure, shortened: as §1
# [34] = molecular target: Neu5Ac(a2-3)Gal(b1-4)GlcNAc(b1-3)Gal(b1-4)GlcNAc(b1-3)Gal(b1-4)GlcNAc(b1-2)Man(a1-3)[Neu5Ac(a2-3)Gal(b1-4)GlcNAc(b1-3)Gal(b1-4)GlcNAc(b1-3)Gal(b1-4)GlcNAc(b1-2)Man(a1-6)]GalNAc
# Procedure, shortened: as §1
# [35] = molecular target: Neu5Ac(a2-3)Gal(b1-4)GlcNAc(b1-3)Gal(b1-4)GlcNAc(b1-3)GalNAc
# Procedure, shortened: as §1
# [36] = molecular target: Neu5Ac(a2-3)[GalNAc(b1-4)]Gal(b1-4)GlcNAc(b1-3)GalNAc
# Procedure, shortened: as §1
# [37] = molecular target: Neu5Ac(a2-6)Gal(b1-4)GlcNAc(b1-3)Gal(b1-4)GlcNAc(b1-3)Gal(b1-4)GlcNAc(b1-2)Man(a1-3)[Neu5Ac(a2-6)Gal(b1-4)GlcNAc(b1-3)Gal(b1-4)GlcNAc(b1-3)Gal(b1-4)GlcNAc(b1-2)Man(a1-6)]GalNAc
# Procedure, shortened: as §1
# [38] = molecular target: Neu5Ac(a2-6)Gal(b1-4)GlcNAc(b1-3)Gal(b1-4)GlcNAc(b1-3)[Neu5Ac(a2-6)Gal(b1-4)GlcNAc(b1-3)Gal(b1-4)GlcNAc(b1-6)]GalNAc
# Procedure, shortened: as §1
# [39] = molecular target: Neu5Ac(a2-6)Gal(b1-4)GlcNAc(b1-3)Gal(b1-4)[Fuc(a1-3)]GlcNAc(b1-3)Gal(b1-4)[Fuc(a1-3)]GlcNAc
# Procedure, shortened: as §1
# [40] = molecular target: Neu5Ac(a2-6)GalNAc
# Procedure, shortened: as §1
binder,measurement,setting,value
"mCC1-Hexahis-Precomplexed (Mus musculus), P31809 (protein) MELASAHLHKGQVPWGGLLLTASLLASWSPATTAEVTIEAVPPQVAEDNNVLLLVHNLPLALGAFAWYKGNTTAIDKEIARFVPNSNMNFTGQAYSGREIIYSNGSLLFQMITMKDMGVYTLDMTDENYRRTQATVRFHVHPILLKPNITSNNSNPVEGDDSVSLTCDSYTDPDNINYLWSRNGESLSEGDRLKLSEGNRTLTLLNVTRNDTGPYVCETRNPVSVNRSDPFSLNIIYGPDTPIISPSDIYLHPGSNLNLSCHAASNPPAQYFWLINEKPHASSQELFIPNITTNNSGTYTCFVNNSVTGLSRTTVKNITVLEPVTQPFLQVTNTTVKELDSVTLTCLSNDIGANIQWLFNSQSLQLTERMTLSQNNSILRIDPIKREDAGEYQCEISNPVSVRRSNSIKLDIIFDPTQGGLSDGHHHHHH",glycan array binding signal (z-score),[1],-0.163
same,glycan array binding signal (z-score),[2],-0.097
same,glycan array binding signal (z-score),[3],-0.18
same,glycan array binding signal (z-score),[4],0.277
same,glycan array binding signal (z-score),[5],-0.024
same,glycan array binding signal (z-score),[6],-0.231
same,glycan array binding signal (z-score),[7],-0.189
same,glycan array binding signal (z-score),[8],-0.227
same,glycan array binding signal (z-score),[9],-0.191
same,glycan array binding signal (z-score),[10],-0.273
same,glycan array binding signal (z-score),[11],-0.217
same,glycan array binding signal (z-score),[12],-0.217
same,glycan array binding signal (z-score),[13],-0.158
same,glycan array binding signal (z-score),[14],3.85
same,glycan array binding signal (z-score),[15],4.96
same,glycan array binding signal (z-score),[16],6.28
same,glycan array binding signal (z-score),[17],4.46
same,glycan array binding signal (z-score),[18],5.01
same,glycan array binding signal (z-score),[19],-0.25
same,glycan array binding signal (z-score),[20],-0.049
same,glycan array binding signal (z-score),[21],-0.282
same,glycan array binding signal (z-score),[22],-0.065
same,glycan array binding signal (z-score),[23],-0.12
same,glycan array binding signal (z-score),[24],-0.235
same,glycan array binding signal (z-score),[25],-0.227
same,glycan array binding signal (z-score),[26],-0.246
same,glycan array binding signal (z-score),[27],-0.184
same,glycan array binding signal (z-score),[28],-0.169
same,glycan array binding signal (z-score),[29],-0.152
same,glycan array binding signal (z-score),[30],4.18
same,glycan array binding signal (z-score),[31],-0.197
same,glycan array binding signal (z-score),[32],-0.045
same,glycan array binding signal (z-score),[33],7.65
same,glycan array binding signal (z-score),[34],7.6
same,glycan array binding signal (z-score),[35],-0.119
same,glycan array binding signal (z-score),[36],3.55
same,glycan array binding signal (z-score),[37],4.99
same,glycan array binding signal (z-score),[38],9.54
same,glycan array binding signal (z-score),[39],-0.116
same,glycan array binding signal (z-score),[40],-0.234
